Hit rate of the full screen: of about 370,000 compounds, about 3,300 (0.89%) were called active. The list comes from a sample in which actives are over-represented; it also holds similar structures and randomly drawn compounds. Unmarked numbers belong to inactive results.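 How the source made its calls: active means activation above the mean of all tested compounds plus 3 SD, computed per campaign excluding outliers beyond control limits (cut at about 13% in these data); inactive means the rest.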

In this assay the target is Kallikrein-7 (Homo sapiens) (UniProt P49862). Description: proKLK7 zymogen activators, primary screen, biochemical, fluorescence intensity (AID 652039). The conditions noted are these: purified proKLK7, EDANS-DABCYL substrate fluorescence; at 7 µM; active compounds read high; 100% is mature enzyme control, 0% vehicle.
Chain of Kallikrein-7 (Homo sapiens) (P49862 whole entry, looked up): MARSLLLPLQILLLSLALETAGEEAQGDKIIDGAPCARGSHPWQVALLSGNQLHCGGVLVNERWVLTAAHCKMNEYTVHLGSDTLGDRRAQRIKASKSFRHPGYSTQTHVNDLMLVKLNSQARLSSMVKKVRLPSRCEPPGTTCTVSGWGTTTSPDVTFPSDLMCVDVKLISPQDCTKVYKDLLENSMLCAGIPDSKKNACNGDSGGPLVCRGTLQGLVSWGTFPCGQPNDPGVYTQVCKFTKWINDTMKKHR
On to `CCN(CC)C(=O)CC[C@H]1CC[C@]2(CCCN(Cc3ccc(Cl)cc3)C2)O1`, for which the activation is 0.06%.

For the molecule `CN(C)Cc1c(O)ccc2c(=O)c(-c3ccccc3Cl)coc12`, the activation is 40.3% (active). The figure for `COc1ccc(CN2C(=O)N3Cc4cc(OC)ccc4C3CS2(=O)=O)cc1` (stereo not given) is 0.22%. In the case of `Cc1cc(C)c2c(NC(=O)C3CC3)nn(C)c2n1`, the activation was -0.27%.

With `COc1cc(/C=N\NC(=O)c2nonc2N)c(OC)cc1Br`, the activation was 163% (active). Regarding `CC(NCc1ccco1)C(=O)N1CCCCC1` (stereo not given), the activation was 0.56%. The figure for `CC(=O)Nc1ccc(S(=O)(=O)NCC(=O)OCc2cc(=O)oc3ccc4ccccc4c23)cc1` is 273% (active). In the case of `CC(=O)O[C@@]1(C(C)=O)CCC2[C@H]3C=C(C)C4=CC(=O)CC[C@@]4(C)C3CC[C@]21C` (stereo not given in full), the activation is 0.5%.

With `CCOc1ccc(S(=O)(=O)NCCC(=O)NCC2CCCO2)cc1` (stereo not given), the activation was 0.66%. For `CCC(C)(C)NC(=O)C(c1ccccn1)N(C(=O)c1csnn1)c1ccccc1` (stereo not given), the activation is 0.19%. Regarding `Cc1ccc(CN2CCCCC(NC(=O)C3CCCCC3)C2=O)cc1` (stereo not given), the activation was -0.03%. Consider `CCC(Oc1ccccc1)C(=O)OCC(=O)Nc1c(C)nn(-c2ccccc2)c1C` (stereo not given), for which the activation was -0.3%.

Take `O=C(NCCO)c1cccc(-c2cccc3nccn23)c1`: the activation was 1.32%. The figure for `COc1ccc(C2CC=C(C(=O)O)C(c3ccccc3F)N2S(=O)(=O)c2ccc(C)cc2)cc1OC` (stereo not given) is 0.12%.

Regarding `C=CCN1C(=O)[C@@H](CC(=O)NCCCOCCCC)[C@]2(C(=O)OCC)CCCCC/C=C/12`, the activation is 0.01%.

In the case of `FC(F)(F)Oc1ccc(-c2cn3cccnc3n2)cc1`, the activation was 34.6% (active). For `COc1cccc(-c2nnc(N(C)C(=O)c3ccno3)s2)c1` the value was 0.14%. As to `Cc1nc(N2CCOCC2)nc2c1CCCC2`, the activation is 0.32%. In the case of `Nn1c(SCC(=O)N2c3ccccc3Sc3ccccc32)nnc1-c1n[nH]c2c1CCC2`, the activation is 0.49%. The figure for `COCCN(CCOC)c1nc(N)c2c(N)nc3c(c2c1C#N)CC(=O)N3Cc1ccc(Cl)cc1` is 50.3% (active); for `COc1ccc(N2CCN(CCNS(=O)(=O)c3ccc(C(C)(C)C)cc3)CC2)cc1` it is 0.49%. For the molecule `CC1(C)Oc2ccc3ccc(=O)oc3c2/C(=C/NCCO)C1=O`, the activation is 0.36%. For `COc1ccc(S(=O)(=O)N/N=C\c2ccc(OC)c(COc3ccc(C)cc3[N+](=O)[O-])c2)cc1` the value was 0.18%; for `Cc1cc(=O)oc2c1ccc1ccccc12`, -3.76%. On to `N[C@@H](Cc1ccccc1)C(=O)N1CCC[C@@H]1C(=O)N1CCC2CCN(S(=O)(=O)c3ccccc3)CC21` (stereo not given in full), for which the activation was 0.77%.

Regarding `O=S1(=O)c2c(NCc3ccco3)cccc2Oc2ccccc2CN1Cc1cn(Cc2cccc(C(F)(F)F)c2)nn1`, the activation is -9.73%. The figure for `CCCN1CCN(C(=O)Cn2ncc3ccccc32)CC1` is -0.42%. The figure for `CCOCc1nnc(NC(=O)CCS(=O)(=O)Cc2ccccc2)s1` is 0.26%; for `CCOC(=O)COc1cc(OCC(=O)OCC)c2c(=O)cc(-c3ccccc3)oc2c1` it is 13.1% (active).

Consider `COc1ccc(N2CCN(C(=O)CSc3nnc4ncccn34)CC2)cc1`, for which the activation is 0.11%. For the molecule `CC(C)CSc1nnc(-c2cccnc2)n1Cc1ccccc1`, the activation was -0.36%. For `Cc1ccc(Cn2c(C)c3cnn(CC(=O)NCCN4CCOCC4)c(=O)c3c2C)cc1` the value was 0%. As for `O=C(CSc1nc2ccccc2n1Cc1ccccc1)NNC(=S)Nc1ccccc1`, the activation was -0.17%.

As for `CCOC(=O)c1[nH]c2ccc(OC)cc2c1NC(=O)CCN1CCN(Cc2ccccc2)CC1`, the activation is 13.4% (active). `COc1cc(/C=N/N=C(\N)c2nonc2N)cc(OC)c1OC`: the activation was 0.13%.

On to `COc1ccc(-n2c(SCC(=O)OC(C)C)nnc2-c2ccccn2)cc1`, for which the activation is -0.5%. The figure for `Cc1c(CC(=O)NCC(=O)NCC(=O)O)c(=O)oc2cc3oc4c(c3cc12)CCCC4` is -11.5%; for `Nc1ccccc1-c1nc2ccncc2[nH]1` it is 86.7% (active). As to `CCN1CCN(C(=O)Cn2nc(C)n3c(cc4c(OC)cccc43)c2=O)CC1`, the activation is 21% (active). As for `Cc1ccc(S(=O)(=O)N2CCC(C(=O)OCC(=O)N3CC(=O)Nc4ccccc43)CC2)cc1`, the activation is 0.15%. On to `CN(C)CCCn1c(N)c(C#N)c2nc(C#N)c(C#N)nc21`, for which the activation is 78.7% (active). For the molecule `O=C(NN1CCOCC1)c1cccc(F)c1`, the activation was 0.32%. For `CCOC(=O)C1=C(C)OC(N)=C(C#N)C1c1cncc(-c2ccc(F)cc2)c1` (stereo not given) the value was 0.49%; for `Cc1ccccc1CS(=O)(=O)Cc1ccc(C(=O)Nc2ccc(Cl)cc2)o1`, 3.6%; for `CN(C(=O)COc1ccccc1)c1nnc(-c2ccncc2)s1`, 15.3% (active).

Turning to `COC(=O)C1=C(C)N(C)C(=S)NC1c1cc(OC)ccc1OC` (stereo not given), the activation was 0.24%. For `COC(=O)c1c(C)c(C)nc(N)c1C#N` the value was 33.8% (active); for `CS(=O)(=O)Nc1ccc(C(=O)N2CCCC2)cc1`, 0.41%; for `COc1ccccc1-n1c(C)nc2cc(C(=O)NCc3ccc4c(c3)OCO4)ccc21`, 0.53%. `CC(C)(C)C(=O)N1CCC[C@@]1(CO)C(=O)O`: the activation was 0.12%. With `Cc1cc(=O)[nH]c(SCC(=O)Nc2ccc(F)cc2F)n1`, the activation was -0.3%.

Take `COC(=O)C1CN(CCc2ccccc2)CCS(=O)(=O)N1Cc1ccc(F)cc1` (stereo not given): the activation is -0.24%. For `Cc1ccccc1NC(=O)Cn1c(=O)n(CC2CCCO2)c(=O)c2ccccc21` (stereo not given) the value was 0.23%; for `CN1c2ccccc2-c2nc3ccccc3n2C1c1ccco1` (stereo not given), 35.6% (active); for `O=C1OCCN1C(=O)[C@H]1[C@H](c2ccc(Cl)cc2)C(c2cccc(Cl)c2)=NN1c1ccc(Br)cc1`, -322%. As to `Cc1ccc(C2=CCN(C)C(=O)N2c2ccc(Cl)cc2)cc1`, the activation was 0.11%.

As for `COP(=O)(O)CNC(=O)OCc1ccccc1`, the activation was -0.07%. For `Cc1ccc(-c2nn(-c3ccccc3)cc2/C=C/C(=O)Nc2cccc(S(N)(=O)=O)c2)cc1` the value was 302% (active). For `Cc1csc(OCC(=O)Nc2ccc(C)c(C)c2)n1` the value was 0.44%; for `C=CCN1C(=O)[C@H](CC(=O)N2CCN(C(=O)OCC)CC2)[C@@]2(C(=O)OCC)CCCC=C12`, -0.4%; for `Cc1nc(N=C(N)N)nc2c(C)cccc12`, -0.57%.

Take `COC(=O)C1=C(C(=O)c2ccc(C)cc2)C(c2ccccc2)n2nnnc2N1` (stereo not given): the activation was -0.19%.

Take `Cc1ccc(O)c(CCc2ccccc2)n1`: the activation was -0.18%. For `Cc1ccc(C(=O)c2coc3ccc(O)c(CN(C)C)c23)cc1` the value was 0.08%; for `Cc1ccc(S(=O)(=O)N2CCN(C(=O)c3ccccc3-c3nc4ccccc4s3)CC2)c(C)c1`, -0.15%.

`Cc1ccc(NC(=O)CN(C)C(=O)COC(=O)c2nccnc2N)cc1`: the activation was 8.05%. The figure for `COC(=O)c1cccc(Cn2ccc3ccc(-c4ccc5ccn(C(=O)C6CCCCC6)c5c4)cc32)c1` is -4.23%; for `CCN(CC)C(=O)CC[C@@H]1CC[C@]2(CCCN(S(=O)(=O)C3CCCCC3)C2)O1` it is -0.08%. The figure for `O=C(NCc1ccco1)C1CCCN(S(=O)(=O)c2ccc(Cl)s2)C1` (stereo not given) is -0.13%; for `CCOc1ccc(-n2c(SCC(=O)Nc3cc(C)c(NC(=O)c4ccccc4)cc3OC)nnc2-c2cccs2)cc1` it is 13.4% (active); for `COC(=O)[C@]12C[C@H](CC(=O)NCCc3ccccc3OC)C(=O)N(Cc3ccco3)C1=C[C@H](C(C)C)O[C@@H]2C1CC1` it is 0.66%. For `CCCCCCc1cc2cc(-c3nnc(-c4cccc(OC)c4)o3)c(=O)oc2cc1O` the value was -1.12%; for `COc1ccc(Cn2cc(CN3[C@@H](CC(C)C)COc4cc(Br)ccc4S3(=O)=O)nn2)cc1`, 0.02%. On to `CC1(C)CC(=O)c2cc(OCC(=O)NCC3CCCO3)ccc2O1` (stereo not given), for which the activation was 54.2% (active).

In the case of `COc1ccccc1CNC(=O)COC(=O)CNS(=O)(=O)c1ccc(NC(C)=O)cc1`, the activation was -0.12%. Consider `CCOC(=O)N1CCN(C(=O)C[C@H]2C[C@@]3(C(=O)OC)C(=C[C@H](C(C)(C)C)O[C@@H]3C)N(Cc3ccc(Cl)cc3Cl)C2=O)CC1`, for which the activation was 0.88%. With `COc1ccc(-c2onc(C)c2-c2ccc3c(c2)OCCO3)c(O)c1`, the activation is -0.06%.

Turning to `CC1CCN(c2ccc(C(=O)O)cc2NS(=O)(=O)c2ccc(Br)s2)CC1`, the activation is 0.65%.

Take `O=C(Nc1ccccc1)N1CCN(Cc2nc3ccccc3c(=O)[nH]2)CC1`: the activation was 0.5%. `O=C(C1CCCN1S(=O)(=O)c1ccccc1)N1CCc2ccccc2C1` (stereo not given): the activation was -0.08%. For `CN(CCc1ccccn1)C1CCCN(S(=O)(=O)c2ccccc2Cl)C1` (stereo not given) the value was 0%; for `Clc1ccc(-c2cccc3nccn23)cc1`, 25% (active). For `Cc1nc(SCC(=O)NC2CCCCC2C)c(C#N)c(C)c1C` (stereo not given), the activation is -0.08%. As for `O=C(NCc1cccnc1)c1ccc2nc([C@@H]3O[C@H](CO)[C@H](O)[C@H](O)[C@H]3O)[nH]c2c1`, the activation was -0.29%. With `O=C(CSc1nc2ccccc2s1)N=Nc1c(O)[nH]c2ccccc12`, the activation was 0.68%.

These data come from PubChem BioAssay AID652039 (The Scripps Research Institute Molecular Screening Center, 2013).
